# From publication PMC7862700, “An all-to-all approach to the identification of sequence-specific readers for epigenetic DNA modifications on cytosine”
# Tests used:
# Assay in all cases: DAPPL (digital affinity profiling via proximity ligation, sequencing); 10 mM Tris-HCl pH 7.5, 50 mM NaCl, 1 mM DTT, 4% glycerol, room temperature, 30 min; GST-TFs on glutathione beads, 16-mer random dsDNA library, 0.1% formaldehyde crosslink after washing; high values mean tight binding
# FEV = molecular target: T1, FEV (Homo sapiens, UniProt Q99581 1-238); conditions: protein: recombinant; tags: N-terminal GST; dsDNA, one strand shown
# T1 sequence: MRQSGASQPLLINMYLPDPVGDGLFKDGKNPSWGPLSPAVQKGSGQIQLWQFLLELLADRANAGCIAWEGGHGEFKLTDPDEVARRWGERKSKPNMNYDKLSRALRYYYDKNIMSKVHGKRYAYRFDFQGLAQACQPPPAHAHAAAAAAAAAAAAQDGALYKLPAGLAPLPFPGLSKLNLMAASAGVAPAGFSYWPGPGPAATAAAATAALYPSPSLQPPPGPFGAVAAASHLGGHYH
# Method in brief: (§1)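 Human transcription factors fused to GST were expressed in yeast, captured on glutathione beads, given DNA barcodes and pooled with a GST-only negative control. Pools were incubated with 200 nmole of a 16-mer random double-stranded DNA library in Tris/NaCl/DTT/glycerol buffer at room temperature for 30 min. They were then washed, crosslinked with 0.1% formaldehyde, proximity-ligated (BsaI/T4 ligase, 1 h, 37 °C), PCR-amplified and sequenced on an Illumina NextSeq500. Binding signal is each 6-mer's read frequency for a factor divided by its frequency for the GST control.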
# ETV5 = ETV5 (Homo sapiens, UniProt P41161 1-510); conditions: protein: recombinant; tags: N-terminal GST; dsDNA, one strand shown
# ETV5, sequence (P41161 whole entry): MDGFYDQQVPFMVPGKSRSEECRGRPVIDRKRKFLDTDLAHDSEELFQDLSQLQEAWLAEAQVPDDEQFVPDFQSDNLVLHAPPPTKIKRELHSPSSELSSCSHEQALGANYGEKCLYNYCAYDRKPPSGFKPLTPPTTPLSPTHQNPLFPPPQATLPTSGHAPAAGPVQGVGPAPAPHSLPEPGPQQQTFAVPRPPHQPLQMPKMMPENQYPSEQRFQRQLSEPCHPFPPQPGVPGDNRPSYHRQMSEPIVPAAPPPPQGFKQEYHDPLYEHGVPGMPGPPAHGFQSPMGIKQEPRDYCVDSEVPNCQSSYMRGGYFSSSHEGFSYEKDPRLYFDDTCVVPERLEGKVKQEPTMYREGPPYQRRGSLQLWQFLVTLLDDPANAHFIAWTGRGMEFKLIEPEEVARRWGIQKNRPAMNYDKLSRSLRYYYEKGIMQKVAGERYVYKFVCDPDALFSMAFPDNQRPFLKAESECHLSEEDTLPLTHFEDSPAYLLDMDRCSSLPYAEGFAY
# Method in brief: as §1
# HSF1 = HSF1 (Homo sapiens, UniProt Q00613 1-529); conditions: protein: recombinant; tags: N-terminal GST; chain copies: 3; dsDNA, one strand shown
# HSF1, sequence (Q00613 whole entry): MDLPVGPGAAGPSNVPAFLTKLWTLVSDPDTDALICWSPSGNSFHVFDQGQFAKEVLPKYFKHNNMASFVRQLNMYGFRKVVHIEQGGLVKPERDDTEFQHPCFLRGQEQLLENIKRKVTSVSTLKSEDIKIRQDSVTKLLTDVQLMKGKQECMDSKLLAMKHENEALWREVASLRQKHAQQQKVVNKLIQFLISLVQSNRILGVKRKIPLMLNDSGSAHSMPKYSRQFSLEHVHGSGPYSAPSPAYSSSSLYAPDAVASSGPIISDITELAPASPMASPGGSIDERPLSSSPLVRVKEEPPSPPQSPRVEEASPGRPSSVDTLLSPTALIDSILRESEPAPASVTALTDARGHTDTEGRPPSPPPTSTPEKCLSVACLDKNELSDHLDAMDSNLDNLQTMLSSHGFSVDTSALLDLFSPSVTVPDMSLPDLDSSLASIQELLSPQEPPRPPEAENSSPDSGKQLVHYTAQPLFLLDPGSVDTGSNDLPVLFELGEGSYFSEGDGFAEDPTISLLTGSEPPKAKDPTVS
# Method in brief: as §1
# SPIC = molecular target: T2, SPIC (Homo sapiens, UniProt Q8N5J4 1-248); conditions: protein: recombinant; tags: N-terminal GST; dsDNA, one strand shown
# T2 sequence: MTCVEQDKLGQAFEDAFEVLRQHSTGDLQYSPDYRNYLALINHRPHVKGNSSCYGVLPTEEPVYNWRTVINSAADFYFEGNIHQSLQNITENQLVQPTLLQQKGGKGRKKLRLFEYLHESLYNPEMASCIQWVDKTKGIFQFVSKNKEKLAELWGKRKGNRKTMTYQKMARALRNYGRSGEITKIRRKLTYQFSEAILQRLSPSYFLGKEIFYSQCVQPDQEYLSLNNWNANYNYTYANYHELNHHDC
# Method in brief: as §1
# ELF4 = ELF4 (Homo sapiens, UniProt Q99607 1-663); conditions: protein: recombinant; tags: N-terminal GST; dsDNA, one strand shown
# ELF4, sequence (Q99607 whole entry): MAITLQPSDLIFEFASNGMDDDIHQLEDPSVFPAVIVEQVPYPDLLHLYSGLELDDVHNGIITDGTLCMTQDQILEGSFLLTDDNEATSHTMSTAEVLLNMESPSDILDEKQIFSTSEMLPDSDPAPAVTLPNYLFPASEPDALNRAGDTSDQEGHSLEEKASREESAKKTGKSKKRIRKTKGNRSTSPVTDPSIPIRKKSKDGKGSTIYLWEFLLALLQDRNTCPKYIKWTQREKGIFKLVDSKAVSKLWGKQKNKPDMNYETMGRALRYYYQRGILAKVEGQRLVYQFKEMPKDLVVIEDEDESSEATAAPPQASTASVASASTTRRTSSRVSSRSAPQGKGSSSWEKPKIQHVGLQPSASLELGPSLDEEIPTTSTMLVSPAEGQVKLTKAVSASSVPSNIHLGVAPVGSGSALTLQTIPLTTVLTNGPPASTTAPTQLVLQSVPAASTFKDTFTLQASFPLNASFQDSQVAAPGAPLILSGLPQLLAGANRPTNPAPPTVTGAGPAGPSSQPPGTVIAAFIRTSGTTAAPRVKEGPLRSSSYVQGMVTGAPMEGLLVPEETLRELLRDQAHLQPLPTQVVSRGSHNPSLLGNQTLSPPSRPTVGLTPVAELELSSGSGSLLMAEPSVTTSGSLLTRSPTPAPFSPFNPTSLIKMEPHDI
# Method in brief: as §1
# ELK4 = molecular target: T3, ELK4 (Homo sapiens, UniProt P28324-2 1-405); conditions: protein: recombinant; tags: N-terminal GST; dsDNA, one strand shown
# T3 sequence: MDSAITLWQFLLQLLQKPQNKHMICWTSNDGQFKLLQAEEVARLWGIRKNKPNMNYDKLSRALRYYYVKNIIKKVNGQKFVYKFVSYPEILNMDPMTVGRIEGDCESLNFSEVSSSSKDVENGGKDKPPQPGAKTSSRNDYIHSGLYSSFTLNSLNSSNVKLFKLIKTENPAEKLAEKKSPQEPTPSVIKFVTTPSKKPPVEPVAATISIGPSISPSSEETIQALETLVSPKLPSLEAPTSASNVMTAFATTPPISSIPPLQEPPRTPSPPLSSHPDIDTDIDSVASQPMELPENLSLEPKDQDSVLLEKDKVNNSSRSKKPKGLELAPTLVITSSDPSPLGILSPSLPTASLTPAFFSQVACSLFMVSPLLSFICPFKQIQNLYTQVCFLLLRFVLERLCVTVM
# Method in brief: as §1
# ETV2 = molecular target: T4, ETV2 (Homo sapiens, UniProt O00321 1-342); conditions: protein: recombinant; tags: N-terminal GST; dsDNA, one strand shown
# T4 sequence: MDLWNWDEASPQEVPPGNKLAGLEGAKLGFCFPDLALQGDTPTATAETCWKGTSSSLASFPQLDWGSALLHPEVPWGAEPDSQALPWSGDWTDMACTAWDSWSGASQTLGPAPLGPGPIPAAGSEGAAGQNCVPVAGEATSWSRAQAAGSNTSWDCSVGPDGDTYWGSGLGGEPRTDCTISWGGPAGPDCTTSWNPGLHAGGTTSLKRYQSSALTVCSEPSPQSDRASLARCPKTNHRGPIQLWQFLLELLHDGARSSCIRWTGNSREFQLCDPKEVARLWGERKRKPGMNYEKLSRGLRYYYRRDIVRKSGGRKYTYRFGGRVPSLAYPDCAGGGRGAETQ
# Method in brief: as §1
# ELF3 = molecular target: T5, ELF3 (Homo sapiens, UniProt P78545 1-371); conditions: protein: recombinant; tags: N-terminal GST; dsDNA, one strand shown
# T5 sequence: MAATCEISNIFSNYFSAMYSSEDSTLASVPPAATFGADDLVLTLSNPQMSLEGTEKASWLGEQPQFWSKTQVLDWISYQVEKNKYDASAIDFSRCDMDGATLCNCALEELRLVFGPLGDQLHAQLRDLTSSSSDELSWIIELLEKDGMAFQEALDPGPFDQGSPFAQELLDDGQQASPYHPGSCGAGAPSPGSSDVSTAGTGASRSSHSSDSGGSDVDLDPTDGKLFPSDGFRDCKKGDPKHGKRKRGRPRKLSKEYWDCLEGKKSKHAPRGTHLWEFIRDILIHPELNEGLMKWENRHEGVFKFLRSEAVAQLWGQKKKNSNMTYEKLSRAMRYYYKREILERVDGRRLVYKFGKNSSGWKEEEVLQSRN
# Method in brief: as §1
# CRX = CRX (Homo sapiens, UniProt O43186 1-299); conditions: protein: recombinant; tags: N-terminal GST; dsDNA, one strand shown
# CRX, sequence (O43186 whole entry): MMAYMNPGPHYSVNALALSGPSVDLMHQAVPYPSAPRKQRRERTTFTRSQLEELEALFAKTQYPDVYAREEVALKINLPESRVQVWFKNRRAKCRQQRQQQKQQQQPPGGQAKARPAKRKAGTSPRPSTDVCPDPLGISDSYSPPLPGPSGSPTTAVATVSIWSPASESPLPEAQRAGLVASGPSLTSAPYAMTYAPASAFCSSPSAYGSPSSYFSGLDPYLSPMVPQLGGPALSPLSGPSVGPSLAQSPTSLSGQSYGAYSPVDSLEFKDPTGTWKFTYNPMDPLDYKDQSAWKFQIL
# Method in brief: as §1
# ETV1 = ETV1 (Homo sapiens, UniProt P50549 1-477); conditions: protein: recombinant; tags: N-terminal GST; dsDNA, one strand shown
# ETV1, sequence (P50549 whole entry): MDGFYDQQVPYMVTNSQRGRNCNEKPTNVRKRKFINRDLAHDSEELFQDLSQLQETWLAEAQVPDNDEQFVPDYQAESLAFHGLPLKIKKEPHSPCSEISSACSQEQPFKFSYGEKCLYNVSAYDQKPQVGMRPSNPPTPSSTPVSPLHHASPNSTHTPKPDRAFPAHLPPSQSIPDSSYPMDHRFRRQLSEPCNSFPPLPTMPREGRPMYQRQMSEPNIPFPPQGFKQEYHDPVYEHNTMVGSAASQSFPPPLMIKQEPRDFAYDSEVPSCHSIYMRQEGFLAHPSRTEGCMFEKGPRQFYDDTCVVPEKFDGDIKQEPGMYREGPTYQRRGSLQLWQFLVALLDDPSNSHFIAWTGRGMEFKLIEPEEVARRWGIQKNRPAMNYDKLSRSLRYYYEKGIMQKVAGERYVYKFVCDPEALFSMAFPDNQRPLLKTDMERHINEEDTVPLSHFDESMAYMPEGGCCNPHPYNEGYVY
# Method in brief: as §1
# ERF = molecular target: T6, ERF (Homo sapiens, UniProt P50548 1-548); conditions: protein: recombinant; tags: N-terminal GST; dsDNA, one strand shown
# T6 sequence: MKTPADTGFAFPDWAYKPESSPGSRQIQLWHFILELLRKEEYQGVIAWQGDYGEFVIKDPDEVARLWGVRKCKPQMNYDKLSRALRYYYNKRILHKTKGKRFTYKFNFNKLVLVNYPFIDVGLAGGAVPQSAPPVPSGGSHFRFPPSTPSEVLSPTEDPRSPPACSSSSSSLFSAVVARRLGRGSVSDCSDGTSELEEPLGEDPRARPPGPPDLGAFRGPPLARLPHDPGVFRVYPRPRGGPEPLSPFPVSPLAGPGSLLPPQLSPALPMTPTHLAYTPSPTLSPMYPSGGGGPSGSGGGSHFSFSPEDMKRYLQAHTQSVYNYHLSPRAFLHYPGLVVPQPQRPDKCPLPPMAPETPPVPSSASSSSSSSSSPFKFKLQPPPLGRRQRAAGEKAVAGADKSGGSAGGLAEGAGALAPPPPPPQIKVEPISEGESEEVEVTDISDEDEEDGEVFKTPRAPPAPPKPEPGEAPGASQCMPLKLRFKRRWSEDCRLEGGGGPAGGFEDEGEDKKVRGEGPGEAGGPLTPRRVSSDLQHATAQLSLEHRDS
# Method in brief: as §1
# ETV3L = molecular target: T7, ETV3L (Homo sapiens, UniProt Q6ZN32 1-361); conditions: protein: recombinant; tags: N-terminal GST; dsDNA, one strand shown
# T7 sequence: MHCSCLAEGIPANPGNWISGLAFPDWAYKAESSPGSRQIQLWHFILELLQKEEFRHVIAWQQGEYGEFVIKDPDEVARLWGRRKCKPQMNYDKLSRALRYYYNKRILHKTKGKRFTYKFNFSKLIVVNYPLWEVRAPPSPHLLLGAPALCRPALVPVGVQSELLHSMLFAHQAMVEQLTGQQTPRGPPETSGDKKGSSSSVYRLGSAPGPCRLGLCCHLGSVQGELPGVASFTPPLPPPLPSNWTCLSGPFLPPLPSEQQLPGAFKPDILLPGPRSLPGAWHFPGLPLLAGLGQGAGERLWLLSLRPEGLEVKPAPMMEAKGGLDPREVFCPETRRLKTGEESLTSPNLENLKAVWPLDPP
# Method in brief: as §1
# ETS2 = molecular target: T8, ETS2 (Homo sapiens, UniProt P15036 1-469); conditions: protein: recombinant; tags: N-terminal GST; dsDNA, one strand shown
# T8 sequence: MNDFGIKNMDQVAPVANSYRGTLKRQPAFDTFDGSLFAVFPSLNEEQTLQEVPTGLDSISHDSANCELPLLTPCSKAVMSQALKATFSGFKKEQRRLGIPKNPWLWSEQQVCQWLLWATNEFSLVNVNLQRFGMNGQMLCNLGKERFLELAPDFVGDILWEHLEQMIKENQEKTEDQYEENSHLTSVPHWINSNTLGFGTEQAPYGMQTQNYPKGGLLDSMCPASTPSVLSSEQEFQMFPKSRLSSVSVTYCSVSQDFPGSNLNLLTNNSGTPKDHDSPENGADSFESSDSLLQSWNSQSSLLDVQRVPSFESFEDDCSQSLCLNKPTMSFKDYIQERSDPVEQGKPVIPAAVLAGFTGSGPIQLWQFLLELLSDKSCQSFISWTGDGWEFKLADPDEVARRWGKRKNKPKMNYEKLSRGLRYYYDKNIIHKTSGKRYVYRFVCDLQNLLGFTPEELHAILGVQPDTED
# Method in brief: as §1
# SPDEF = molecular target: T9, SPDEF (Homo sapiens, UniProt O95238 1-335); conditions: protein: recombinant; tags: N-terminal GST; dsDNA, one strand shown
# T9 sequence: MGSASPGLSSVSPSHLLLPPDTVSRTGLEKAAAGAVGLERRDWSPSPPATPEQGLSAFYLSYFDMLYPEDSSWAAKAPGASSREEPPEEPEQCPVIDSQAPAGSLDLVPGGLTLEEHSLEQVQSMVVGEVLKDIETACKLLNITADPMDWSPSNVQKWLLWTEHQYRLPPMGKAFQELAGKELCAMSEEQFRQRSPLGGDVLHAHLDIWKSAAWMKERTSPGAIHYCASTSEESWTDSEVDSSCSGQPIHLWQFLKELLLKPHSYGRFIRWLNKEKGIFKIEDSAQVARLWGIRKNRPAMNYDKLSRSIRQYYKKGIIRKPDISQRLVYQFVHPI
# Method in brief: as §1
# ETV7 = molecular target: T10, ETV7 (Homo sapiens, UniProt Q9Y603 1-341); conditions: protein: recombinant; tags: N-terminal GST; dsDNA, one strand shown
# T10 sequence: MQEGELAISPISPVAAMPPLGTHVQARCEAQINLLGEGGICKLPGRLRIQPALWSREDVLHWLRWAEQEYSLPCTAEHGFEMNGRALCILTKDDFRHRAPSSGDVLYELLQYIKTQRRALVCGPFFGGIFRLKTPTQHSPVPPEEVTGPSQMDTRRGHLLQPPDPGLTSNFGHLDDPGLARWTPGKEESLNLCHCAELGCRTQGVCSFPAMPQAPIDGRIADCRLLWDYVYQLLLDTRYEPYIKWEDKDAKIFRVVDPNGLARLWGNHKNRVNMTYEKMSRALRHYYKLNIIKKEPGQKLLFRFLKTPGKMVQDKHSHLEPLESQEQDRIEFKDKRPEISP
# Method in brief: as §1
# ELF5 = molecular target: T11, ELF5 (Homo sapiens, UniProt Q9UKW6-2 1-255); conditions: protein: recombinant; tags: N-terminal GST; dsDNA, one strand shown
# T11 sequence: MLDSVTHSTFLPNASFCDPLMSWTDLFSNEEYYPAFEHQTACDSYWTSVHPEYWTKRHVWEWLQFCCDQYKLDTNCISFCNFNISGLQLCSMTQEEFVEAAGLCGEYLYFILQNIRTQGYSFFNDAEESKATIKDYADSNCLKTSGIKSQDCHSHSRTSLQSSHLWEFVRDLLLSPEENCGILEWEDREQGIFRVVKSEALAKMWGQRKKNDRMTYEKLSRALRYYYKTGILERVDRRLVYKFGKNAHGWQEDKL
# Method in brief: as §1
# ETV3 = molecular target: T12, ETV3 (Homo sapiens, UniProt P41162-2 1-143); conditions: protein: recombinant; tags: N-terminal GST; dsDNA, one strand shown
# T12 sequence: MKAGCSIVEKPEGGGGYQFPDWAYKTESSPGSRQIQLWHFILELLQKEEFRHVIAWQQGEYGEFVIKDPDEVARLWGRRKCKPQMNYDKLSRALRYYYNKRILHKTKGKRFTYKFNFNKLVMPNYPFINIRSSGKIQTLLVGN
# Method in brief: as §1
# ETV6 = ETV6 (Homo sapiens, UniProt P41212 1-452); conditions: protein: recombinant; tags: N-terminal GST; dsDNA, one strand shown
# ETV6, sequence (P41212 whole entry): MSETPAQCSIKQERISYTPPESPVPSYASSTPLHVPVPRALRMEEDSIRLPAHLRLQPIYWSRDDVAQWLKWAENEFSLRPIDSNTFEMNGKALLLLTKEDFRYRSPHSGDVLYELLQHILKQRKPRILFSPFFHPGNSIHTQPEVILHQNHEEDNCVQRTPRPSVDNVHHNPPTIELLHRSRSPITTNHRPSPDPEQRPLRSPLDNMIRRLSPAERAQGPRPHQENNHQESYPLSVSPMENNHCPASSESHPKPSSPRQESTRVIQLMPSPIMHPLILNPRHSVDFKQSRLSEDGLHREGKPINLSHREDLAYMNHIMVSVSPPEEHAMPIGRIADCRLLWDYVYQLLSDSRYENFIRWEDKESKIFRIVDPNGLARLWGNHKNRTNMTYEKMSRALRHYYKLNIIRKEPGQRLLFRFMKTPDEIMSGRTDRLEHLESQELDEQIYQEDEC
# Method in brief: as §1
sequence,measurement,setting,value
ACATAA,binding signal,FEV,"1.04 fold enrichment (6-mer frequency, TF over GST control)"
same,binding signal,ETV5,"1.13 fold enrichment (6-mer frequency, TF over GST control)"
same,binding signal,HSF1,"1.2 fold enrichment (6-mer frequency, TF over GST control)"
same,binding signal,SPIC,"1.19 fold enrichment (6-mer frequency, TF over GST control)"
same,binding signal,ELF4,"1.09 fold enrichment (6-mer frequency, TF over GST control)"
same,binding signal,ELK4,"1.14 fold enrichment (6-mer frequency, TF over GST control)"
same,binding signal,ETV2,"1.15 fold enrichment (6-mer frequency, TF over GST control)"
same,binding signal,ELF3,"1.17 fold enrichment (6-mer frequency, TF over GST control)"
same,binding signal,CRX,"1.34 fold enrichment (6-mer frequency, TF over GST control)"
same,binding signal,ETV1,"1.07 fold enrichment (6-mer frequency, TF over GST control)"
same,binding signal,ERF,"1.05 fold enrichment (6-mer frequency, TF over GST control)"
same,binding signal,ETV3L,"1.1 fold enrichment (6-mer frequency, TF over GST control)"
same,binding signal,ETS2,"1.07 fold enrichment (6-mer frequency, TF over GST control)"
same,binding signal,SPDEF,"1.03 fold enrichment (6-mer frequency, TF over GST control)"
same,binding signal,ETV7,"1.11 fold enrichment (6-mer frequency, TF over GST control)"
same,binding signal,ELF5,"1.09 fold enrichment (6-mer frequency, TF over GST control)"
same,binding signal,ETV3,"1.09 fold enrichment (6-mer frequency, TF over GST control)"
same,binding signal,ETV6,"1.08 fold enrichment (6-mer frequency, TF over GST control)"
